13 molecules from PubChem BioAssay (NCI) can be followed below.

Among the test systems are SR leukemia; RPMI-8226 leukemia; OVCAR-8 ovarian; OVCAR-5 ovarian; OVCAR-4 ovarian; SK-OV-3 ovarian; IGROV1 ovarian; OVCAR-3 ovarian; HS 578T breast; NCI/ADR-RES ovarian.
Common to all, as to assay: NCI-60 one-dose screen, 48 h (100 = growth as untreated, 0 = no growth, -100 = all killed)
What all share (conditions): 10 µM unless noted

Structures are written as SMILES. Where “and” joins values, the source holds several entries; their conditions need not be identical. Identical values can stand only once. This is part of a sample that, as a whole, favours compounds with a hit. Of some 83,000 tested, about 20% had one in any assay.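 Method: cells in 96-well plates; compound added at one concentration; 48 h incubation; percent growth measured; values under 10 scored active.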 Calls of active or inactive are those of the source.

For the molecule `COc1cc(CNC(=O)CCCC/C=C/C(C)C)ccc1O`, the growth with SR leukemia was 91.7% (inactive) and 99% (inactive); with RPMI-8226 leukemia, 100% (inactive) and 94.7% (inactive); with OVCAR-8 ovarian, 109% (inactive); in the test with OVCAR-5 ovarian, 92.7% (inactive); in the test on OVCAR-4 ovarian it was 93.3% (inactive) and 104% (inactive); in the test with SK-OV-3 ovarian it was 117% (inactive) and 105% (inactive). The growth in the test with IGROV1 ovarian is 96.8% (inactive) and 88.2% (inactive); in the test with OVCAR-3 ovarian, 84.5% (inactive) and 119% (inactive); in the test on HS 578T breast it was 91.5% (inactive) and 111% (inactive); in the test on NCI/ADR-RES ovarian, 113% (inactive) and 97.5% (inactive).
`CN1CCN(CCNC(=O)c2cccc(CN3c4cccc5c4C(=Cc4cccnc43)N(C)C5=O)c2)CC1`: the growth was 33.5% (inactive) in the test with SR leukemia; 2.26% (active) in the test with RPMI-8226 leukemia; 40.8% (inactive) in the test with OVCAR-8 ovarian; 42% (inactive) in the test with OVCAR-5 ovarian; 37.4% (inactive) with OVCAR-4 ovarian; 18.2% (inactive) in the test on SK-OV-3 ovarian. For the same molecule, the growth is 18.6% (inactive) with IGROV1 ovarian, 34.3% (inactive) in the test on OVCAR-3 ovarian, -6.06% (active) in the test with HS 578T breast and 80.9% (inactive) in the test on NCI/ADR-RES ovarian.
For the molecule `COc1cc(-c2[nH]ncc2Nc2ccc(Cl)cc2)cc(OC)c1OC`, the growth in the test with SR leukemia was 67.7% (inactive); with RPMI-8226 leukemia it was 21.1% (inactive); in the test with OVCAR-8 ovarian it was 67.5% (inactive); in the test on OVCAR-5 ovarian it was 75.7% (inactive); with OVCAR-4 ovarian, 71.6% (inactive); in the test on SK-OV-3 ovarian, 64.3% (inactive). Further, the growth in the test on IGROV1 ovarian was 69.8% (inactive); in the test with OVCAR-3 ovarian, 86.1% (inactive); in the test with HS 578T breast, 66% (inactive); in the test with NCI/ADR-RES ovarian it was 61.7% (inactive).
On to `COc1ccc(-c2nnc3n(C)c(=O)c4ccccc4n23)cc1O`, for which the growth in the test on SR leukemia was 21.4% (inactive); in the test on RPMI-8226 leukemia, 15.9% (inactive); in the test with OVCAR-8 ovarian, 25.2% (inactive); in the test on OVCAR-5 ovarian, 66% (inactive); in the test on OVCAR-4 ovarian, 53.6% (inactive); in the test with SK-OV-3 ovarian, 14.9% (inactive). In addition, the growth in the test on IGROV1 ovarian was 55.7% (inactive); in the test with OVCAR-3 ovarian, 0.325% (active); in the test with HS 578T breast it was 29.5% (inactive); in the test with NCI/ADR-RES ovarian, 15.5% (inactive).
Turning to `Cc1ccc(S(=O)(=O)Nc2cc(Sc3ccccc3)c(O)c3ccccc23)cc1`, the growth in the test on SR leukemia is 20.8% (inactive); in the test on RPMI-8226 leukemia, 28.8% (inactive); with OVCAR-8 ovarian, -0.704% (active); with OVCAR-5 ovarian, 106% (inactive); in the test with OVCAR-4 ovarian, -99.7% (active); in the test on SK-OV-3 ovarian, 115% (inactive). In addition, the growth with IGROV1 ovarian was 85% (inactive); in the test with OVCAR-3 ovarian, -5.01% (active); in the test on HS 578T breast it was 98.7% (inactive); in the test on NCI/ADR-RES ovarian, 5.05% (active).
As to `C#CCOCC1CN(C)C(=O)O1` (stereo not given), the growth is 69.7% (inactive) with SR leukemia; 110% (inactive) in the test on RPMI-8226 leukemia; 94.1% (inactive) with OVCAR-8 ovarian; 126% (inactive) in the test with OVCAR-5 ovarian; 116% (inactive) in the test with OVCAR-4 ovarian; 133% (inactive) with SK-OV-3 ovarian. The growth with IGROV1 ovarian was 108% (inactive); in the test on OVCAR-3 ovarian, 109% (inactive); in the test with HS 578T breast, 109% (inactive); in the test with NCI/ADR-RES ovarian it was 109% (inactive).
With `CC12OC(CC(O)C1O)n1c3ccccc3c3c4c(c5c6ccccc6n2c5c31)C(=O)N(CCN1CCOCC1)C4=O` (stereo not given), the growth was 1.71% (active) with SR leukemia; 6.35% (active) with RPMI-8226 leukemia; 17% (inactive) with OVCAR-8 ovarian; 24.7% (inactive) with OVCAR-5 ovarian; 22.9% (inactive) with OVCAR-4 ovarian; -8.93% (active) in the test with SK-OV-3 ovarian. Besides, the growth is 5.73% (active) in the test on IGROV1 ovarian, 20.8% (inactive) with OVCAR-3 ovarian, 23.1% (inactive) with HS 578T breast and 15.4% (inactive) in the test with NCI/ADR-RES ovarian.
For `COc1ccc(C(CC(=O)c2ccc3c(c2)OCO3)C(=O)O)cc1OC` (stereo not given), the growth in the test with SR leukemia is 116% (inactive) and 90.8% (inactive); in the test with RPMI-8226 leukemia, 103% (inactive) and 96.1% (inactive); in the test on OVCAR-8 ovarian, 107% (inactive) and 106% (inactive); in the test with OVCAR-5 ovarian, 118% (inactive) and 99.9% (inactive); in the test on OVCAR-4 ovarian, 132% (inactive) and 108% (inactive); in the test on SK-OV-3 ovarian, 113% (inactive) and 105% (inactive). The growth is 131% (inactive) and 106% (inactive) with IGROV1 ovarian; 119% (inactive) and 102% (inactive) in the test with OVCAR-3 ovarian; 94.8% (inactive) and 121% (inactive) with HS 578T breast; 106% (inactive) and 98.5% (inactive) with NCI/ADR-RES ovarian.
Consider `CC(C)(C)c1cc(NC(=O)Nc2ccc(-c3cn4c(n3)sc3cc(OCCN5CCOCC5)ccc34)cc2)no1`, for which the growth is 9.24% (active) and 1.25% (active) in the test with SR leukemia; -11% (active) and 22.8% (inactive) in the test on RPMI-8226 leukemia; 13.2% (inactive) and -9.65% (active) with OVCAR-8 ovarian; 56% (inactive) and 60.8% (inactive) with OVCAR-5 ovarian; 59.3% (inactive) and 3.54% (active) in the test on OVCAR-4 ovarian; 45.4% (inactive) and 27.9% (inactive) with SK-OV-3 ovarian. Besides, the growth with IGROV1 ovarian is 48.3% (inactive) and 37.5% (inactive); in the test on OVCAR-3 ovarian, -43.2% (active) and 38.5% (inactive); in the test on HS 578T breast it was -2.54% (active); with NCI/ADR-RES ovarian, 51.5% (inactive) and 23.2% (inactive).
`CCCN1C(=O)/C(=c2\sc3n(c2=O)C2C(NN=3)N(CC)C(=O)N2CC)c2ccccc21` (stereo not given): the growth was 17% (inactive) in the test on SR leukemia; 21.9% (inactive) in the test on RPMI-8226 leukemia; 7.65% (active) in the test with OVCAR-8 ovarian; 27.5% (inactive) in the test with OVCAR-5 ovarian; 48.8% (inactive) in the test with OVCAR-4 ovarian; 43.7% (inactive) in the test with SK-OV-3 ovarian. Besides, the growth in the test with IGROV1 ovarian is 16% (inactive); with OVCAR-3 ovarian, 12.4% (inactive); in the test with HS 578T breast, 16.8% (inactive); with NCI/ADR-RES ovarian it was 0.109% (active).
In the case of `O=C(CC1(O)C(=O)Nc2ccc(Br)cc21)c1ccc(Cl)cc1` (stereo not given), the growth in the test on SR leukemia was 103% (inactive); in the test with RPMI-8226 leukemia it was 96.7% (inactive); in the test on OVCAR-8 ovarian, 96.6% (inactive); in the test on OVCAR-5 ovarian, 124% (inactive); in the test on OVCAR-4 ovarian it was 97% (inactive); in the test with SK-OV-3 ovarian, 88.3% (inactive). Moreover, the growth with IGROV1 ovarian is 93.2% (inactive); in the test on OVCAR-3 ovarian it was 102% (inactive); with HS 578T breast it was 91.7% (inactive); with NCI/ADR-RES ovarian, 104% (inactive).
As to `O=C(CN1C(=O)S/C(=C\C(Cl)=C\c2ccccc2)C1=O)NC1C=CS(=O)(=O)C1` (stereo not given), the growth with SR leukemia was 6.39% (active); in the test on RPMI-8226 leukemia, 0.667% (active); with OVCAR-8 ovarian, 4.68% (active); in the test with OVCAR-5 ovarian, 44.2% (inactive); in the test on OVCAR-4 ovarian it was 39.4% (inactive); in the test with SK-OV-3 ovarian it was 98.8% (inactive). Further, the growth is -16.1% (active) in the test with IGROV1 ovarian, -12.6% (active) in the test on OVCAR-3 ovarian, 51.7% (inactive) with HS 578T breast and 24.7% (inactive) with NCI/ADR-RES ovarian.
Consider `CC/C=C\C/C=C\C[C@H](O)C/C=C1/C(=O)C=C[C@@H]1C/C=C\CCCC(=O)OC`, for which the growth with SR leukemia is 0.0807% (active); in the test with RPMI-8226 leukemia, -8.73% (active); in the test with OVCAR-8 ovarian it was 7.41% (active); in the test with OVCAR-5 ovarian it was 11% (inactive); in the test with OVCAR-4 ovarian, 28.2% (inactive); in the test with SK-OV-3 ovarian, 24.2% (inactive). Besides, the growth is -28.9% (active) in the test with IGROV1 ovarian, -40.1% (active) in the test with OVCAR-3 ovarian, 32.6% (inactive) in the test with HS 578T breast and 12.1% (inactive) in the test with NCI/ADR-RES ovarian.
